Measured values as given in PubChem BioAssay (Tox21).
Results filed as inconclusive are left out. Activity calls are given as the source filed them. Unless noted, calls follow the shape of the full dose curve.

What was measured:
[1] = qHTS assay to identify small molecule agonists of the vitamin D receptor (VDR) signaling pathway - cell viability counter screen (AID 743224; active = well fitted curve in the direction sought with a large enough effect in the repeat runs; an effect the other way counts as inactive or inconclusive; also: series mostly up to about 63 µM; nearly all actives have a fitted effect of over 50% in size)
Outline: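 VDR-bla cells were preincubated 4 h at 37C/5% CO2, then exposed to compounds for 16 h. After the 2 h room-temperature bla FRET read, CellTiter-Glo was added to the same wells and luminescence read after 30 min.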

[2] = qHTS assay to identify small molecule antagonists of the vitamin D receptor (VDR) signaling pathway - cell viability counter screen (AID 743225; active = well fitted curve in the direction sought with a large enough effect in the repeat runs; an effect the other way counts as inactive or inconclusive; also: nearly all actives have a fitted effect of over 50% in size)
Outline: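 Parallel cytotoxicity test: VDR-UAS-bla HEK 293T, 3 nM (final) 1-alpha,25-dihydroxyvitamin D3 with test compound, 16 h, 37C. Endpoint is CellTiter-Glo luminescence in the same wells.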

[3] = qHTS assay to identify small molecule agonists of the NFkB signaling pathway (AID 1159509; active = well fitted curve in the direction sought with a large enough effect in the signal ratio in the repeat runs, not every such curve was filed as active; the % refers to the signal ratio; also: series mostly up to about 61 µM)
Outline: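 NFkB-bla ME-180 cells carry a beta-lactamase reporter under an NF-kB response element. They were plated overnight, then exposed to compounds for 5 h at 37 C. Read-out is LiveBLAzer FRET after 1.5 hr at room temperature (405 nm excitation; 460/530 nm emission).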

[4] = qHTS assay to identify small molecule agonists of the NFkB signaling pathway - cell viability counter screen (AID 1159515); also: series mostly up to about 61 µM; nearly all actives have a fitted effect of over 55% in size
Outline: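 NFkB-bla ME-180 cells, 2,000/well, were plated overnight at 37 C, 5% CO2, then exposed to compounds in DMSO for 5 hr. After the bla FRET read, CellTiter-Glo was added to the same wells; luminescence was read after 30 min at room temperature.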

[5] = qHTS assay to identify small molecule agonists of the endoplasmic reticulum stress response signaling pathway (AID 1159516; active = well fitted activation curve with a large enough effect in the signal ratio in the repeat runs, not every such curve was filed as active; the % refers to the signal ratio)
Outline: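 CellSensor ESRE-bla HeLa cells, carrying a beta-lactamase reporter driven by the ER stress response element, were plated overnight and exposed to compounds for 5 hr at 37 C. Reporter activity was read as FRET substrate fluorescence after 2 hr at room temperature.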

[6] = qHTS assay to identify small molecule agonists of the endoplasmic reticulum stress response signaling pathway - cell viability counter screen (AID 1159517); also: series mostly up to about 61 µM; nearly all actives have a fitted effect of over 50% in size
Outline: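 ESRE-bla HeLa cells, 1,500 per well, seeded overnight then treated with compounds for 5 hr at 37 C. After the beta-lactamase read, viability in the same wells is measured by CellTiter-Glo luminescence after 30 min at room temperature.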

[7] = qHTS assay to identify small molecule antagonists of the retinoid-related orphan receptor gamma (ROR-gamma) signaling pathway - cell viability counter screen (AID 1159520; active = well fitted curve in the direction sought with a large enough effect in the repeat runs; an effect the other way counts as inactive or inconclusive; also: nearly all actives have a fitted effect of over 50% in size)
Outline: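 Tet-on ROR gamma CHO cells were given compounds for 2 hr, then doxycycline hyclate at 1 uM final, and incubated 16 hr at 37 C. Viability was measured as ATP content by CellTiter-Glo luminescence.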

[8] = biological target: Nuclear receptor ROR-gamma (Homo sapiens) (UniProt P51449); experiment: qHTS assay to identify small molecule antagonists of the retinoid-related orphan receptor gamma (ROR-gamma) signaling pathway (AID 1159521; active = well fitted curve in the direction sought with a large enough effect in the repeat runs; an effect the other way counts as inactive or inconclusive)
Outline: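 Decreased RORE-driven luciferase luminescence indicates antagonism. Tet-on RORγ CHO cells received compound, then 1 uM final doxycycline 2 h later; signal read after 16 h incubation.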

[9] = qHTS assay to identify small molecule agonists of the AP-1 signaling pathway - cell viability counter screen (AID 1159525); also: nearly all actives have a fitted effect of over 55% in size
Outline: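 AP-1-bla ME-180 cells in Opti-MEM with 0.5% dialyzed FBS, compound exposure 5 h at 37 C in 15-point titration. Viability read in the same wells as ATP content by CellTiter-Glo luminescence, normalised to tetra-n-octylammonium bromide and DMSO controls.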

[10] = qHTS assay to identify small molecule agonists of the AP-1 signaling pathway (AID 1159526)

Measured: outcome

C[C@H](CCC(=O)O)[C@H]1CC[C@H]2[C@@H]3[C@H](O)C[C@@H]4C[C@H](O)CC[C@]4(C)[C@H]3C[C@H](O)[C@]12C
inactive: [1] | [2] | [3] | [4] | [5] | [6] | [7] | [8] | [9] | [10]

COc1ccc(/C=N/NC(=O)c2ccncc2)cc1OC
inactive: [1] | [2] | [3] | [4] | [5] | [6] | [7] | [8] | [9] | [10]

CCN1CN(CC)CN(CC)C1
inactive: [1] | [2] | [3] | [4] | [5] | [6] | [7] | [8] | [9] | [10]

O=C1OC(=O)c2ccccc21
inactive: [1] | [3] | [4] | [5] | [6] | [7] | [8] | [9] | [10]

CCCO
inactive: [1] | [2] | [3] | [4] | [5] | [6] | [7] | [8] | [9] | [10]

Cc1c(C(C)C)c(=O)n(-c2ccccc2)n1C
inactive: [1] | [3] | [4] | [5] | [6] | [7] | [8] | [9] | [10]

Nc1ccnc(=O)[nH]1
inactive: [1] | [3] | [4] | [5] | [6] | [7] | [8] | [9] | [10]

CCCCOC(=O)C(=O)OCCCC
inactive: [1] | [2] | [3] | [4] | [5] | [6] | [7] | [8] | [9] | [10]

Nc1nc(=O)n([C@@H]2O[C@H](CO)[C@@H](O)[C@@H]2F)cc1I
inactive: [1] | [2] | [3] | [4] | [5] | [6] | [7] | [8] | [9] | [10]

COc1cc(C=O)ccc1OC(=O)C(C)C
inactive: [1] | [2] | [3] | [4] | [5] | [6] | [7] | [8] | [9] | [10]

CCCCC(CC)CNC(=O)CC(C)OC(=O)CCC(=O)O (configuration not stated)
inactive: [1] | [2] | [3] | [4] | [5] | [6] | [7] | [8] | [9] | [10]

CCNC(=O)NCCCOc1cccc(CN2CCCCC2)c1
inactive: [1] | [2] | [3] | [4] | [5] | [6] | [7] | [8] | [9] | [10]

O=C(/C=C/c1ccccc1)NCCO
inactive: [1] | [2] | [3] | [4] | [5] | [6] | [7] | [8] | [9] | [10]

CCCCCCCC/C=C\CCCCCCCC(=O)OC[C@@H](O)[C@H]1OC[C@H](O)[C@H]1O
inactive: [1] | [3] | [4] | [5] | [6] | [7] | [8] | [9] | [10]

Cc1ncc([N+](=O)[O-])n1CC(O)CCl (configuration not stated)
inactive: [1] | [2] | [3] | [4] | [5] | [6] | [7] | [8] | [9] | [10]

CCCC(C)CC (configuration not stated)
inactive: [1] | [2] | [3] | [4] | [5] | [6] | [7] | [8] | [9] | [10]

C1CCN2C[C@@H]3C[C@@H](CN4CCCC[C@@H]34)[C@H]2C1
inactive: [1] | [2] | [3] | [4] | [5] | [6] | [7] | [8] | [9] | [10]

CC(C)C(=O)Nc1cccc(C(F)(F)F)c1
inactive: [1] | [2] | [3] | [4] | [5] | [6] | [7] | [8] | [9] | [10]

C=C[C@@H](C)CCC=C(C)C
inactive: [1] | [3] | [4] | [5] | [6] | [7] | [8] | [9] | [10]

NCCc1ccn[nH]1
inactive: [1] | [2] | [3] | [4] | [5] | [6] | [7] | [8] | [9] | [10]

CC(C)(C)NCCO
inactive: [1] | [2] | [3] | [4] | [5] | [6] | [7] | [8] | [9] | [10]

CCOC(=O)CC#N
inactive: [1] | [2] | [3] | [4] | [5] | [6] | [7] | [8] | [9] | [10]

C=C(C)C(=O)OC
inactive: [1] | [2] | [3] | [4] | [5] | [6] | [7] | [8] | [9] | [10]

C[C@H](CCC(=O)NCC(=O)O)[C@H]1CC[C@H]2[C@@H]3[C@H](O)C[C@@H]4C[C@H](O)CC[C@]4(C)[C@H]3C[C@H](O)[C@]12C
inactive: [3] | [4] | [5] | [6] | [7] | [8] | [9] | [10]

CCCCCCCCCCCCCCCCCCN(C)C
inactive: [1] | [3] | [4] | [5] | [6] | [7] | [8] | [9] | [10]
